OTUD3 inh: inhibitors of human OTUD3 deubiquitinase; hit rate 0.7% among 47,000; inhibition, % at 25 µM; Q5T2D3; purified OTUD3, Ub-rhodamine fluorescence, 2 h
Target sequence (Q5T2D3 whole entry, looked up): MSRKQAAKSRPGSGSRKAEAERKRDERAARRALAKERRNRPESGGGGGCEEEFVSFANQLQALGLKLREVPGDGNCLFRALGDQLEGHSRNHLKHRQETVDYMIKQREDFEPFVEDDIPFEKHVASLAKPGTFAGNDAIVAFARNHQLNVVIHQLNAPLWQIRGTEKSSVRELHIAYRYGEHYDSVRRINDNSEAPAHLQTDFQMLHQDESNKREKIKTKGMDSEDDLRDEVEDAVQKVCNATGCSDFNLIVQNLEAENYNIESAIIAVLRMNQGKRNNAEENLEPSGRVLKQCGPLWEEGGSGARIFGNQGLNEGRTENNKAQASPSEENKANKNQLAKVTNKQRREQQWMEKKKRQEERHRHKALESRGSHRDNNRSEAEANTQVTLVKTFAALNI
USP17 inh: inhibitors of human USP17 deubiquitinase. purified USP17, Ub-rhodamine cleavage fluorescence, 3 h. A8MUK1. inhibition, % at 50 µM. AID 1645855. hit rate 6.5% among 47,000
USP28 block: blocks human USP28 ubiquitin-rhodamine cleavage; purified USP28, Ub-rhodamine cleavage fluorescence, 30 min; inhibition, % at 25 µM; hit rate 3% among 47,000
USP30 block: blocks human USP30 ubiquitin-rhodamine cleavage; Q70CQ3; purified USP30, Ub-rhodamine cleavage fluorescence; inhibition, % at 25 µM; hit rate 5.3% among 47,000; AID 1645860
Hits are given with their value. In the library only some 11% were active in any assay of this set; here they are far more common. Cut-off read from the data, not from the text of the source: active = inhibition above about 30%; inactive = the rest.

COc1ccc(OCCCn2c(CNC(=O)c3ccco3)nc3ccccc32)cc1 was read as OTUD3 inh inactive, USP17 inh 41, USP28 block inactive and USP30 block 48.
Screening CCn1cc2c(n1)c(=O)n(Cc1ccccc1)c(=O)n2CC(=O)Nc1ccc(C(C)C)cc1 returned OTUD3 inh inactive, USP17 inh 40, USP28 block inactive and USP30 block inactive.
For CCOCCCn1c(SCC(=O)Nc2ccccc2C(F)(F)F)nc2ccccc2c1=O the results were OTUD3 inh inactive, USP17 inh 44.1, USP28 block inactive and USP30 block 55.4.
`Cc1c(C(=O)NCC(C)C)nnn1-c1cccc2c1CCN(CC1CC1)C2` gave OTUD3 inh inactive, USP17 inh inactive, USP28 block inactive and USP30 block inactive.
Screening O=C(COC(=O)c1cccnc1Nc1cccc(C(F)(F)F)c1)Nc1ccc(N2CCCCC2)cc1 returned OTUD3 inh inactive, USP17 inh inactive, USP28 block inactive and USP30 block inactive.
Screening CC(=O)Nc1nc2c(s1)CCc1ccccc1-2 returned OTUD3 inh inactive, USP17 inh inactive, USP28 block 39 and USP30 block inactive.
Screening O=c1ccc(-c2noc(Cc3cccc(Cl)c3)n2)c[nH]1 returned OTUD3 inh inactive, USP17 inh inactive, USP28 block 68 and USP30 block inactive.
Cc1ccccc1CC(=O)Nc1nnc(C2CC2)s1 was read as OTUD3 inh inactive, USP17 inh 41, USP28 block inactive and USP30 block inactive.
O=C(Cn1cc(S(=O)(=O)Cc2c(F)cccc2Cl)c2ccccc21)N1CCCCCC1 was read as OTUD3 inh inactive, USP17 inh inactive, USP28 block inactive and USP30 block inactive.
For O=C(Nc1cccc(F)c1)c1cc(CN2CCCC2)on1 the results were OTUD3 inh inactive and USP17 inh inactive.
Screening Cn1c(O)c(C2=Nc3ccccc3SC(c3cccc(O)c3)C2)c(=O)n(C)c1=O (stereo not drawn) returned OTUD3 inh inactive, USP17 inh inactive, USP28 block inactive and USP30 block inactive.
Screening CCC(Cc1ccccc1)NC(=O)c1cc2sc(Cl)cc2n1C (stereo not drawn) returned OTUD3 inh inactive, USP17 inh inactive, USP28 block inactive and USP30 block inactive.
Screening Cc1nc(SCC(=O)N(c2ccccc2)c2ccccc2)c2sc3nc4c(cc3c2n1)COC(C)(C)C4 returned OTUD3 inh inactive, USP17 inh inactive, USP28 block inactive and USP30 block inactive.
Screening c1cnn(-c2ccc(-c3noc(C4CCC4)n3)cn2)c1 returned OTUD3 inh inactive and USP17 inh inactive.
CN1[C@@H](CCC(=O)N2CCC(O)CC2)CNC(=O)[C@@H]2[C@H]1CCN2Cc1ccc(O)cc1 was read as OTUD3 inh inactive, USP17 inh inactive, USP28 block 43 and USP30 block 55.
c1coc(-c2nc3ccccc3n2CCC2CCCCC2)c1 was read as OTUD3 inh inactive, USP17 inh 36, USP28 block inactive and USP30 block inactive.
`COc1ccc(Nc2nc(N3CCCC3)nc3c2cnn3C)cc1` gave OTUD3 inh inactive, USP17 inh 49, USP28 block inactive and USP30 block 39.
Screening O=C(Cc1ccc(F)cc1)N1CCCC(c2ccnc(=O)[nH]2)C1 (stereo not drawn) returned OTUD3 inh inactive, USP17 inh inactive, USP28 block inactive and USP30 block inactive.
Screening Cc1ccc(-c2cnc(C3CC3)o2)cc1S(=O)(=O)Nc1ccc(F)c(Cl)c1 returned OTUD3 inh inactive, USP17 inh 66, USP28 block inactive and USP30 block inactive.
CN1C(=O)c2cc(NC(=O)c3ccncc3)ccc2N2CCN=C12 was read as OTUD3 inh inactive, USP17 inh inactive, USP28 block inactive and USP30 block inactive.
COC(=O)c1ccc(C)c(NC(=O)c2nn(Cc3ccccc3)c(=O)c3ccccc23)c1 was read as OTUD3 inh inactive, USP17 inh inactive, USP28 block inactive and USP30 block inactive.
`COc1cccc(C2CC(=O)Oc3c2c(=O)n(C)c2ccccc32)c1OC` (stereo not drawn) gave OTUD3 inh inactive, USP17 inh inactive, USP28 block inactive and USP30 block inactive.
Screening Cc1ccc(CC(=O)NCC(=O)Nc2nc3ccccc3[nH]2)cc1 returned OTUD3 inh inactive, USP17 inh 45, USP28 block inactive and USP30 block inactive.
`Cc1nnc2ccc(-c3noc(Cc4cccc(F)c4)n3)cn12` gave OTUD3 inh inactive, USP28 block inactive and USP30 block inactive.
Screening CN1[C@@H](CCC(=O)N2CCN(c3ccccn3)CC2)CNC(=O)[C@@H]2[C@H]1CCN2Cc1ccc(O)cc1 returned OTUD3 inh inactive, USP17 inh inactive, USP28 block 56 and USP30 block 46.

Assay outcomes: PubChem BioAssay, Buhrlage Lab, Dana-Farber Cancer Institute and Novartis Institutes for BioMedical Research (Cambridge, Mass)
